Only some compounds are listed: those with a hit (about 8.1% of all), similar ones and a draw of the others.
KB-3-1 cytotox: qHTS assay for MDR1-selective chemotherapeutics: Primary screen using the parental adenocarcinoma cell KB-3-1. KB-3-1 viability, CellTiter-Glo ATP luminescence, 72 h. Potency, µM (top dose mostly 46.1 µM), actives largely listed as cytotoxic. hit rate 1.4% among 400,000; also: % is scaled to controls: 0 for no effect and ±100 for the full control effect; nearly all actives have a fitted effect of over 60% in size
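Parental KB-3-1 adenocarcinoma cells in phenol-red-free DMEM with 10% FBS were pin-treated with compounds at several concentrations, incubated 72 h at 37 °C, and viability read by CellTiter-Glo luminescence; concentration-effect curves were fitted after normalization.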
ELG1 DNA repair: qHTS screen for small molecules that inhibit ELG1-dependent DNA repair in human embryonic kidney (HEK293T) cells expressing luciferase-tagged ELG1; HEK293T ELG1-luciferase reporter, luminescence, 16 h; DNA damage induced by 5-fluorouridine; Potency, µM (doses to about 46.1 µM), for inactives: at the top dose activity change, negative = inhibition, usual class: inhibitors; hit rate 2.3% among 330,000; AID 504467, 2011; also: % is scaled to controls: 0 for no effect and ±100 for the full control effect; nearly all actives have a fitted effect of over 55% in size
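In this reporter screen, reduction of luminescence relative to DMSO vehicle indicated activity. Compounds and 5-fluorouridine were added together to 2,000 cells per well, incubated for 16 hr at 37 °C, then developed with ONE-Glo.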
SW480 rerep: A quantitative high throughput screen for small molecules that induce DNA re-replication in SW480 colon adenocarcinoma cells; SW480 DNA re-replication, Hoechst DNA content imaging, 48 h; Potency, µM (titrated, usually from 46.1 µM), inactives show at the top dose re-replication activation, usual class: activators; hit rate 1.8% among 340,000; also: % of control where 0% means no effect; nearly all actives have a fitted effect of over 55% in size
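Hoechst fluorescence of nuclei (405 nm excitation, 500-530 nm emission) measured by plate-scanning imager after 48 hr compound exposure at 37 C; re-replication scored as increased number of nuclei with elevated intensity.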
MCF10A rerep: A quantitative high throughput screen for small molecules that induce DNA re-replication in MCF 10a normal breast cells; MCF 10A DNA re-replication, Hoechst nuclear intensity, 48 h; Potency, µM (titrated, usually from 46.1 µM), without a hit: at the top dose activity, positive = re-replication, actives largely listed as activators; hit rate 2.9% among 350,000; also: % of control where 0% means no effect; nearly all actives have a fitted effect of over 50% in size
KB-V1 cytotox: qHTS assay for MDR1-selective chemotherapeutics: Primary screen using the drug-selected MDR subline cells KB-V1; Potency, µM (doses to about 46.1 µM), hits mostly cytotoxic; hit rate 3.4% among 400,000; KB-V1 MDR cells viability, CellTiter-Glo, 72 h; also: % is scaled to controls: 0 for no effect and ±100 for the full control effect; nearly all actives have a fitted effect of over 60% in size
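Compound-treated KB-V1 multidrug-resistant cells, 72 h, 37 degrees C; viability by CellTiter-Glo. Fitted qHTS curves give the values.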
* = called active by the depositor; i = inactive; ? = inconclusive; · = no result given. Calls follow the shape of the dose curve; as a rule, active = well fitted curve in the direction sought with a large enough effect; inconclusive = small, poorly fitted or top-dose-only effect, or another doubt; inactive = no such curve, though single readings can be large; an effect the other way counts as inactive or inconclusive. Potency is read from the fitted curve at half-maximal effect.

SMILES | KB-3-1 cytotox | ELG1 DNA repair | SW480 rerep | MCF10A rerep | KB-V1 cytotox
CC(C)(C)OC(=O)NCc1ccc(CNC(=O)c2[nH]cnc2C(=O)NCC(=O)OCc2ccccc2)cc1 | i | 8.2µM* | -6% | ? | i
COc1ccc(Cl)cc1NC(=O)CN(C)C(=O)c1ccc(N2CCCCCC2)c([N+](=O)[O-])c1 | ? | ? | ? | 16% | ?
CCc1c(C)nc(N)n2c(SCC(=O)Nc3ccccc3OC)nnc12 | i | ? | -1% | 13% | ?
O=C(NCc1ccccn1)C1CCN(C(=O)c2cc3sccc3n2Cc2ccc(F)cc2)CC1 | i | 21µM* | ? | 9% | i
Cc1cc(C)n(-c2ccc(C(=O)Nc3ccc(C)c(S(=O)(=O)N(C)C)c3)cc2)n1 | i | 18µM* | 2% | -7% | ?
NC(=O)c1ccc(NC(=O)CNC(c2ccccc2)c2ccccc2)cc1 | i | 3% | -6% | -2% | i
CCCCCCCCNc1ccc(/C=C/c2ccnc3ccccc23)cc1 | i | · | · | · | i
COc1cc(SC)ccc1C(=O)NCCOc1ccc(Cl)cc1 | i | -15% | -4% | 22% | 21µM*
Cn1c(NCc2ccco2)nc2c1c(=O)n(Cc1ccc(Br)cc1)c(=O)n2C | i | 18µM* | 1% | -6% | i
c1csc(-c2nn3c(C4COc5ccccc5O4)nnc3s2)c1 (stereo not drawn) | i | 10% | 3.7µM* | ? | ?
C=CC[n+]1c(-c2ccc(OC)cc2)csc1NNC(=O)Nc1ccccc1 | i | 0% | 3% | 11% | 23µM*
Cc1ccc(-n2ncc3c(=O)n(CC(=O)NCc4ccco4)cnc32)cc1 | ? | -7% | ? | ? | ?
COc1cc(/C=C/c2ccc3ccccc3n2)cc(OC)c1OC | 2.6µM* | · | · | · | ?
CCn1c(SCC(=O)Nc2ccc3c(c2)oc2ccccc23)nnc1-c1ccc(N)cc1 | ? | -9% | ? | ? | 18µM*
C/C(=N\NC(=O)COc1ccccc1[N+](=O)[O-])c1cccc(NC(=O)c2ccncc2)c1 | i | 9.2µM* | -2% | ? | i
Cc1cc(C)c2nc(SCC(=O)Nc3ccccc3N3CCOCC3)c(C#N)cc2c1 | i | · | -6% | 2% | i
CCn1c(COc2ccc(=O)n(-c3ccccc3)n2)nnc1SCc1cccc(OC)c1 | i | 10% | -8% | 0% | 16µM*
Cc1ccc2nc3c(cc2c1)c(NC(=O)c1ccco1)nn3CC(C)C | i | ? | ? | 12% | i
CCOc1ccc(S(=O)(=O)Nc2ccccc2C(=O)Nc2ccccc2N2CCOCC2)cc1 | i | 19% | -5% | 4% | i
N#Cc1c([N+](=O)[O-])cc([N+](=O)[O-])cc1S(=O)(=O)Cc1ccccc1 | 23µM* | 16µM* | 5.2µM* | ? | ?
Cc1ccc(NC(=O)CCSc2nnc3ccccn23)cc1 | i | 8% | 3% | 0% | i
Nc1nc(Cl)cc(N2CCC(c3cc(-c4ccc(Cl)cc4Cl)n[nH]3)CC2)n1 | ? | -6% | ? | ? | 23µM*
Cc1ccc(C(=O)OCC(=O)N(C)c2ccccc2)c(C)c1 | i | 15% | ? | -2% | i
CCCCNC(=O)c1ccc(-c2nc(CN3CCc4ccccc43)c(C)o2)cc1 | ? | · | · | · | 5.2µM*
Cc1nnc(SCCn2c(N3CC(C)CC(C)C3)nc3c2c(=O)n(C)c(=O)n3C)s1 (stereo not drawn) | i | 1% | 0% | 4% | 21µM*
SMILES | KB-3-1 cytotox | ELG1 DNA repair | SW480 rerep | MCF10A rerep | KB-V1 cytotox
COC(=O)CNC(c1ccccc1)c1cc(Br)ccc1NC(=O)CNC(=O)OCc1ccccc1 (stereo not drawn) | i | ? | 11% | ? | ?
COc1ccc(-n2nc3ccc(N)cc3n2)cc1Cl | i | ? | 21µM* | ? | i
CC1(C)CC(=O)C2=C(C1)NC1=C(C(=O)c3ccccc31)C2c1ccc(Cl)cc1 (stereo not drawn) | ? | ? | 3% | ? | 15µM*
COc1ccc(Nc2nc(N3CCOCC3)nc(N3CCOCC3)n2)cc1Cl | i | 5.6µM* | 2% | 1% | ?
CC(=O)CSc1cc(C)nc2c(-c3ccccc3)c(C)nn12 | ? | 17% | -2% | 7% | ?
Cc1ccc2nc(NC(=O)CN(C)S(=O)(=O)c3cccc4nsnc34)sc2c1 | ? | 2% | 2.3µM* | ? | ?
COc1ccc(-n2cnc3c(N)nc(N)nc32)cc1 | i | · | 1% | -1% | i
O=C(NCCCN1CCCCC1)c1ccc2c(c1)sc1nc(-c3ccc(F)cc3)cn12 | i | · | · | · | 16µM*
CN(C)S(=O)(=O)c1ccc(-c2cn3ccccc3n2)cc1 | i | ? | -2% | 4% | 16µM*
COc1ccc(-c2csc(C(O)c3cccc(OC)c3)n2)cc1 (stereo not drawn) | i | · | · | · | i
c1ccc2c(c1)oc1c(N3CCOCC3)ncnc12 | i | ? | -3% | 14% | i
NC(=O)CSc1nc2ccc(NC(=O)COc3ccccc3)cc2s1 | i | · | · | · | i
O=[N+]([O-])c1ccc(/C=N/N=C/c2ccc([N+](=O)[O-])o2)o1 | ? | ? | 1% | 2.6µM* | 8.2µM*
Cc1ccccc1N1CCN(C(=O)c2cc(C3CC3)nn2-c2ccccc2)CC1 | ? | ? | 6% | 23% | i
Cc1nnc(NC(=O)C(=O)c2cc(C)n(-c3ccc(C)c(C)c3)c2C)s1 | i | · | · | · | i
CCN(CC)C(=O)c1nc[nH]c1C(=O)N1CCN(C(=O)OC(C)(C)C)CC1 | i | 13% | 1% | -1% | i
CCC(C(=O)NC1CCCC1)N(Cc1cccs1)C(=O)Cn1nnc(-c2ccc(OC)c(OC)c2)n1 (stereo not drawn) | i | 18µM* | 0% | -3% | i
CCOC(=O)c1cc(-c2ccccc2)n(CCCC(=O)Nc2ccc(C(C)C)cc2)c1C | i | · | · | · | ?
COc1ccc(C(C[N+](=O)[O-])c2c(-c3ccccc3)cc3ccccn23)c(OC)c1 (stereo not drawn) | ? | ? | ? | 16µM* | ?
Cc1c(C(=O)NCc2ccc(C#N)cc2)sc(=O)n1Cc1ccccn1 | i | · | · | · | ?
COc1cccc(-c2cc(C(=O)NCC3CCCO3)c3cc(Br)cc(C)c3n2)c1 (stereo not drawn) | i | 12% | 16% | 0% | i
Oc1ccc(C=NN=Cc2ccco2)c(O)c1 | i | · | -5% | 0% | ?

Bioassay records (PubChem)
